# Test results published in paper PMC4081100, “A DNA-binding-site landscape and regulatory network analysis for NAC transcription factors in Arabidopsis thaliana”.
# Assays:
# Test in all cases: universal protein binding microarray (PBM); transcription factors of Arabidopsis thaliana; high values mean tight binding
# Conditions in all cases: protein: recombinant; tags: GST; chain copies: 2; dsDNA, one strand shown
# GST-ANAC092(1-176) = target: T1, GST-ANAC092(1-176) (Arabidopsis thaliana, UniProt Q9FKA0 1-176)
# T1 sequence: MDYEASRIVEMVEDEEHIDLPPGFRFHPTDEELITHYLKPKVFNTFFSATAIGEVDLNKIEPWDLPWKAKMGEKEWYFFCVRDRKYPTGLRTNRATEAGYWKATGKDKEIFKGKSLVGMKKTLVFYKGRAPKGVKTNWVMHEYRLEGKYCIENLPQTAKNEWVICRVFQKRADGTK
# Method in brief: (§1)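 Binding is expressed as the normalised enrichment score (E-score). Proteins carrying a GST tag, whether NAC-domain, full-length or DNA-binding-domain forms, were induced in cells, and zinc acetate was added for zinc-finger proteins. After purification on glutathione–Sepharose 4B and quantification by A280 or anti-GST western blot, each was applied in duplicate at 200 to 500 nM final to custom all-10-mer Agilent 4 × 180K arrays made double-stranded by primer extension. Gapped and ungapped 8-mers were scored.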
# GST-ANAC019 NAC domain = target: T2, GST-ANAC019 NAC domain (Arabidopsis thaliana, UniProt Q9C932 14-162)
# T2 sequence: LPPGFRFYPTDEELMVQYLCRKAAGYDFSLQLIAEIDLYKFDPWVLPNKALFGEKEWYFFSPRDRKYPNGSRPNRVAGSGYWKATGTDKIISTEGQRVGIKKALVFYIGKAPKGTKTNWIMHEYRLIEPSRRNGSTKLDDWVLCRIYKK
# Method in brief: as §1
# GST-ANAC055(1-171) = target: T3, GST-ANAC055(1-171) (Arabidopsis thaliana, UniProt Q9LDY8 1-171)
# T3 sequence: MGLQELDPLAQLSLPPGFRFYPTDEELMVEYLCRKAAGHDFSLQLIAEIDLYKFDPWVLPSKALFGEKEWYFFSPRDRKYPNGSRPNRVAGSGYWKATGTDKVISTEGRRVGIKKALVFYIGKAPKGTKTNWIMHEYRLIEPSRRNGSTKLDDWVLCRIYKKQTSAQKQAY
# Method in brief: as §1
# GST-ATAF1 NAC domain = target: T4, GST-ATAF1 NAC domain (Arabidopsis thaliana, UniProt Q39013 7-158)
# T4 sequence: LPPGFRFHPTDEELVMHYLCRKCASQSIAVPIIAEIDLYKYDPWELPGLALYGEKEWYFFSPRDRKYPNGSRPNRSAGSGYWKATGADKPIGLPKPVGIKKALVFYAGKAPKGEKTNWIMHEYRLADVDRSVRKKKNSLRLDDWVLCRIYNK
# Method in brief: as §1
# [1] = target: T5, GST-ANAC092(1-285) full length (Arabidopsis thaliana, UniProt Q9FKA0 1-285)
# T5 sequence: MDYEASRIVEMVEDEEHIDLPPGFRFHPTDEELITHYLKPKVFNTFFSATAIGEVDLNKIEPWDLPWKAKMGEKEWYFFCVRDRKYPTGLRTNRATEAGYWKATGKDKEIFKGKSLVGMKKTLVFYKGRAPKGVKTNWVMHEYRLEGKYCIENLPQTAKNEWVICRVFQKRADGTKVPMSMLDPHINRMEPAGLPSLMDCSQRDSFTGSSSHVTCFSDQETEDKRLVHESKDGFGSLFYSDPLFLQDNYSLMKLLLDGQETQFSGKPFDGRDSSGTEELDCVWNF
# Method in brief: as §1
# GST-NAP(1-166) = target: T6, GST-NAP(1-166) (Arabidopsis thaliana, UniProt O49255 1-166)
# T6 sequence: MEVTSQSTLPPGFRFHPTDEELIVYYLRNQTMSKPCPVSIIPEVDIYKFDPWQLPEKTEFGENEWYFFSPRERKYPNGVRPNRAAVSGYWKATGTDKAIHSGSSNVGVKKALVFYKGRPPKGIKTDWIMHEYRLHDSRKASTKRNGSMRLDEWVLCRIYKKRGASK
# Method in brief: as §1
# GST-NST2(1-184) = target: T7, GST-NST2(1-184) (Arabidopsis thaliana, UniProt Q9M274 1-184)
# T7 sequence: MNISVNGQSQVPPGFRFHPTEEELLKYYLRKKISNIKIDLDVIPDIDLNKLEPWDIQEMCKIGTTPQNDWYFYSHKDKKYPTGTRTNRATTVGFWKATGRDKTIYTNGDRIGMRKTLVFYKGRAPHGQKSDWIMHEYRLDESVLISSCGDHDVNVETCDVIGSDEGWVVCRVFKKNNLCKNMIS
# Method in brief: as §1
# GST-SND1(1-203) = target: T8, GST-SND1(1-203) (Arabidopsis thaliana, UniProt Q9LPI7 1-203)
# T8 sequence: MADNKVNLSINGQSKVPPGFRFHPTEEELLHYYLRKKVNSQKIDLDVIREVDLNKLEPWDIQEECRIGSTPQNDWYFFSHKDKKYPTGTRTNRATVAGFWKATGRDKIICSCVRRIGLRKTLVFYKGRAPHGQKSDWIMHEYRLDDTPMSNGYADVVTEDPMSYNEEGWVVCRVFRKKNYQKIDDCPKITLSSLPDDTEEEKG
# Method in brief: as §1
# GST-VND3 NAC domain = target: T9, GST-VND3 NAC domain (Arabidopsis thaliana, UniProt Q9FH59 12-162)
# T9 sequence: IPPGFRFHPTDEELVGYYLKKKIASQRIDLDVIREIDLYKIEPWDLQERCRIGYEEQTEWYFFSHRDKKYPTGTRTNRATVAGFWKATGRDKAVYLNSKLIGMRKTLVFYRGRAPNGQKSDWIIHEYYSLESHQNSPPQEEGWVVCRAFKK
# Method in brief: as §1
# GST-VND7 NAC domain = target: T10, GST-VND7 NAC domain (Arabidopsis thaliana, UniProt Q9C8W9 9-158)
# T10 sequence: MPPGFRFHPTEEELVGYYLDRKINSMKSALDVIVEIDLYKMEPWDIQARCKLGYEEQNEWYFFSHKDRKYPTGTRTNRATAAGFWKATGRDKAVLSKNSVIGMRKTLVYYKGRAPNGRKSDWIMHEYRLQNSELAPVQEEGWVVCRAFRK
# Method in brief: as §1
Sequence,binding signal (GST-ANAC092(1-176)),binding signal (GST-ANAC019 NAC domain),binding signal (GST-ANAC055(1-171)),binding signal (GST-ATAF1 NAC domain),binding signal [1],binding signal (GST-NAP(1-166)),binding signal (GST-NST2(1-184)),binding signal (GST-SND1(1-203)),binding signal (GST-VND3 NAC domain),binding signal (GST-VND7 NAC domain)
GTACGCCA,0.379 E-score,0.139 E-score,0.153 E-score,0.121 E-score,0.45 E-score,0.0526 E-score,0.225 E-score,0.398 E-score,0.07 E-score,0.114 E-score
ACGCTAAC,0.43 E-score,0.143 E-score,0.0694 E-score,0.142 E-score,0.457 E-score,0.0585 E-score,0.289 E-score,0.454 E-score,0.127 E-score,0.113 E-score
GCACGTTA,0.433 E-score,0.153 E-score,0.205 E-score,0.226 E-score,0.464 E-score,0.222 E-score,0.234 E-score,0.369 E-score,0.217 E-score,0.246 E-score
GCGTGTAC,0.403 E-score,0.19 E-score,0.196 E-score,0.19 E-score,0.434 E-score,0.261 E-score,0.195 E-score,0.191 E-score,0.197 E-score,0.193 E-score
GGACGCAA,0.411 E-score,0.155 E-score,0.0669 E-score,0.0919 E-score,0.437 E-score,0.303 E-score,0.107 E-score,0.25 E-score,0.0908 E-score,0.0578 E-score
ACGCCAAC,0.404 E-score,0.116 E-score,0.175 E-score,0.159 E-score,0.436 E-score,0.0544 E-score,0.227 E-score,0.379 E-score,0.0688 E-score,0.118 E-score
ATAACGTG,0.446 E-score,0.0978 E-score,0.143 E-score,0.142 E-score,0.447 E-score,0.165 E-score,0.221 E-score,0.299 E-score,0.191 E-score,0.109 E-score
ACGTCATC,0.418 E-score,0.288 E-score,0.285 E-score,0.291 E-score,0.449 E-score,0.343 E-score,0.214 E-score,0.411 E-score,0.327 E-score,0.273 E-score
CACGGCAC,0.462 E-score,0.484 E-score,0.484 E-score,0.432 E-score,0.474 E-score,0.478 E-score,0.292 E-score,0.203 E-score,0.458 E-score,0.485 E-score
AAGCGTGT,0.421 E-score,0.242 E-score,0.167 E-score,0.207 E-score,0.44 E-score,0.133 E-score,0.192 E-score,0.186 E-score,0.126 E-score,0.213 E-score
GCACGCAA,0.492 E-score,0.458 E-score,0.396 E-score,0.277 E-score,0.493 E-score,0.423 E-score,0.405 E-score,0.456 E-score,0.438 E-score,0.431 E-score
ACACGCAT,0.462 E-score,0.346 E-score,0.335 E-score,0.292 E-score,0.468 E-score,0.332 E-score,0.242 E-score,0.295 E-score,0.351 E-score,0.33 E-score
CGCACGCA,0.401 E-score,0.291 E-score,0.241 E-score,0.0589 E-score,0.42 E-score,0.291 E-score,0.213 E-score,0.229 E-score,0.213 E-score,0.232 E-score
TCACGGCA,0.398 E-score,0.473 E-score,0.438 E-score,0.385 E-score,0.429 E-score,0.344 E-score,0.177 E-score,0.16 E-score,0.45 E-score,0.456 E-score
CACGCTTC,0.37 E-score,0.184 E-score,0.165 E-score,0.212 E-score,0.437 E-score,0.109 E-score,0.188 E-score,0.232 E-score,0.111 E-score,0.127 E-score
